Source: PubChem
Rv3671c protease = inhibitors of M. tuberculosis serine protease Rv3671c. inhibition, % at 5.96 µM. 0.048% of 320,000 active. P9WHR9. AID 2606; in the data active = inhibition above about 38%;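 note: extracellular domain of Rv3671c used as enzyme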
Target sequence (P9WHR9 whole entry, looked up, the tested form may be a part): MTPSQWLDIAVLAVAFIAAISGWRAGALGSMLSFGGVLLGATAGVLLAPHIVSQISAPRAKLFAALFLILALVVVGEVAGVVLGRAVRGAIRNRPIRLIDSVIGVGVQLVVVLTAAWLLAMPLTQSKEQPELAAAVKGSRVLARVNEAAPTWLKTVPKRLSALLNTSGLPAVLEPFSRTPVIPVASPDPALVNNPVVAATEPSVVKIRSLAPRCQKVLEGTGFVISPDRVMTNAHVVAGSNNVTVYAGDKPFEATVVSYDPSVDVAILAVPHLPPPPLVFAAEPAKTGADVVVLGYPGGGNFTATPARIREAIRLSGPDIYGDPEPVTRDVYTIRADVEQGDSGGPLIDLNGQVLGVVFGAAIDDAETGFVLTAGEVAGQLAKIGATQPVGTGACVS
Mtb betalactam = beta-lactam sensitization of Mtb H37Rv. M. tuberculosis H37Rv growth with meropenem, percent inhibition. inhibition, % at 25 µM. 0.27% of 330,000 active. AID 434955; call rule not given here;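 note: growth measured after seven days incubation then overnight dye step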
FadD28 binding = blocks FadD28 binding to the bisubstrate probe; inhibition, % at 12.5 µM; fluorescence polarization; AID 588549; 0.22% of 360,000 active; in the data active = inhibition above about 8.5%, passing the limit was not always enough; inconclusive = no clear call, values can overlap the other calls
Mtb FBA inh = inhibitors of M. tuberculosis fructose-bisphosphate aldolase; P9WQA3; purified M. tuberculosis FBA, fluorescence read-out; inhibition, % at 1 µM; 2.3% of 360,000 active; AID 588726; in the data active = inhibition above about 27%
UGM FP inh = Mtb UDP-galactopyranose mutase inhibition; purified UGM, fluorescence polarization probe displacement; inhibition, % at 10 µM; AID 504406; 0.06% of 320,000 active; P9WIQ1; in the data active = inhibition above about 10%, passing the limit was not always enough; inconclusive = no clear call, values can overlap the other calls
GDH-TPI inh = inhibits GDH-TPI coupling enzymes, artifact for Mtb FBA screen; GDH-TPI coupled enzyme counterscreen, NADH absorbance; inhibition, % at 4.8 µM; 1.2% of 360,000 active; AID 588335; in the data active = inhibition above about 30%
Large screens that a line does not name were inactive. This is a sample that favours compounds with a hit; in the whole collection about 3.7% have one here.

CCOC(=O)c1ccc(Oc2c(C)oc3c(CN4CCN(C)CC4)c(O)ccc3c2=O)cc1	Mtb FBA inh 157
COc1ccc(Cn2c(O)c(/C=N/NC(=O)c3ccncc3)c(=O)[nH]c2=O)cc1	GDH-TPI inh 42
COc1cc(OC)c(C(=O)C=Cc2ccc(OC)c(OC)c2)c(OC)c1	GDH-TPI inh 34.9 (no result: Rv3671c protease, Mtb betalactam, UGM FP inh)
COc1ccc(N/C=C(\C#N)c2ccc(OCCCF)cc2)cc1	none
Cc1oc2c(CN3CCCC3)c(O)ccc2c(=O)c1Oc1ccccc1Br	Mtb betalactam inconclusive, Mtb FBA inh active
COC(=O)C1=CN(C2CC2)C=C(C(=O)OC)C1c1ccccc1OC	Mtb FBA inh 157
CC1(C)OCC(N)(CO)CO1	none (no result: Rv3671c protease, Mtb betalactam, UGM FP inh)
Cc1cc(NC(=O)c2csc([C@@H]3O[C@H](CO)[C@H](O)[C@H](O)[C@H]3O)n2)n(C)n1	none (no result: Rv3671c protease, Mtb betalactam, UGM FP inh)
COc1ccc(N2CCN(C(=O)C3CCN(S(=O)(=O)c4c(C)noc4/C=C/N(C)C)CC3)CC2)cc1	GDH-TPI inh 43.6
COc1ccc(/C=N/n2cnc3c([nH]c4ccc(C)cc43)c2=O)cc1CN1CCCC1	none
Cc1ccc(-c2ccc(SCC(=O)NCC3CCCO3)nn2)cc1 (configuration not stated)	none
Brc1ccc(/C=N/Nc2nc3ccccc3o2)cc1	none
COc1ccc(/C=C2\SC(=O)N(CC(=O)Nc3cccc(C)c3)C2=O)cc1O	FadD28 binding 26.2, GDH-TPI inh 47.1
O=C1N/C(=N\S(=O)(=O)c2ccccc2)S/C1=C\c1cc([N+](=O)[O-])ccc1O	FadD28 binding 19.5
CCOc1ccccc1NC=C1C(=O)OC(C)(C)OC1=O	GDH-TPI inh 41
S=C(NCCN1CCOCC1)N/N=C/c1cccs1	GDH-TPI inh 34.7
COc1ccc(C(=O)N2N=C(c3ccc(NS(C)(=O)=O)cc3)CC2c2cccs2)cc1 (configuration not stated)	none
Cc1ccc(NC(=O)CN2C(=O)S/C(=C\c3cc(C)n(-c4ccc(C(=O)O)cc4)c3C)C2=O)cc1	FadD28 binding 60
COCCNc1c2c(c(C#N)c3nc4ccccc4n13)CCCC2	none
O=C1CCCc2nc(N3CCCCC3)sc21	GDH-TPI inh 32.5
Cc1ccc(-c2cc(C(=O)NCc3ccco3)c3ccccc3n2)s1	Mtb FBA inh 112.8
CSc1ccc(Cn2c(C)c(C(=O)NCc3ccc4c(c3)OCCO4)sc2=O)cc1	none (no result: Rv3671c protease, Mtb betalactam, UGM FP inh)
Cc1nc(N2CCCCC2)[nH]c(=O)c1CN(C)N=O	none (no result: Rv3671c protease, Mtb betalactam, UGM FP inh)
O=C(CC(=O)c1ccccc1)Nc1cc([N+](=O)[O-])ccc1Cl	GDH-TPI inh 31
COc1ccc(C2CC(c3ccccc3)=NN2C(=S)Nc2ccccc2)cc1 (configuration not stated)	GDH-TPI inh 34.1
CCOC(=O)CN1C(=O)S/C(=C\c2ccc(-c3ccc(C(=O)O)c(Cl)c3)o2)C1=O	none
COCCNC(=O)C1(C)Cc2c(-c3ccc(NC(C)=O)cc3)ccnc2O1 (configuration not stated)	none (no result: Rv3671c protease, Mtb betalactam, UGM FP inh)
CCOC(=O)c1sc(N/N=C/c2ccc(N(C)C)cc2)nc1C	none
Cc1cccn2c(=O)c3cc(C(=O)N4CCC5(CC4)OCCO5)n(C)c3nc12	none
COc1cc(/C=N/n2c(C3CCCCC3)n[nH]c2=S)cc(Br)c1O	Mtb betalactam inconclusive, GDH-TPI inh 32.4
CN1C=CC(=O)[C@@H](OC(=O)Nc2ccc(Br)cc2)[C@H]1c1ccccc1Br	none (no result: Rv3671c protease, Mtb betalactam, UGM FP inh)
COc1ccc(Cc2c(-c3ccc(OC)c(OC)c3)nc3c(C)cc(Br)cn23)c(C)c1	none (no result: Rv3671c protease, Mtb betalactam, UGM FP inh, GDH-TPI inh)
COc1ccc(C(=O)/C=C/N(C)C)cc1	GDH-TPI inh 44.5
COc1ccc(CCC(=O)N2CCN(S(=O)(=O)c3ccc(OC(F)(F)F)cc3)CC2)cc1	none
O=c1nc(/C=C/c2ccc(O)c(O)c2)oc2ccccc12	GDH-TPI inh 44.4 (no result: Rv3671c protease, Mtb betalactam, UGM FP inh)
O=C(CCS(=O)(=O)c1ccccc1)Nc1nc(-c2ccc(F)cc2)cs1	GDH-TPI inh 34
Cc1noc(/C=C/N(C)C)c1S(=O)(=O)N1CCCC(C(=O)NC(C)c2ccccc2)C1 (configuration not stated)	Mtb betalactam inconclusive, GDH-TPI inh 37
CCOC(=O)c1oc2nc(C(C)C)c3c(c2c1N)CCC3	Mtb FBA inh 124
CN(C)CCCNc1nc2cc(-c3cnn(C)c3)sc2c(=O)n1C	none (no result: Rv3671c protease, Mtb betalactam, UGM FP inh)
CCCCCCCCNC(C)C(O)c1ccc(SC(C)C)cc1 (configuration not stated)	FadD28 binding 15
Cc1onc(-c2ccccc2Cl)c1C(=O)Nc1nnc(-c2cccc([N+](=O)[O-])c2)s1	GDH-TPI inh 35
Cc1oc2c(CN3CCCCC3)c(O)ccc2c(=O)c1-c1ccc(Cl)cc1	Mtb FBA inh 113 (no result: FadD28 binding)
Cc1ccn(CCC(=O)N2CCc3ccccc32)n1	Mtb betalactam inconclusive
CSc1ncnc2c1ncn2CCCN1CCN(c2ncccn2)CC1	none (no result: Rv3671c protease, Mtb betalactam, UGM FP inh)
CC#Cc1cc2c(cc1O)CCC1C2CCC2(C)C(O)CCC12 (configuration not stated)	none (no result: Rv3671c protease, Mtb betalactam, UGM FP inh)
C=CCn1c(SCC(=O)Nc2cc(C)on2)nnc1-c1ccncc1	none (no result: Rv3671c protease, Mtb betalactam, UGM FP inh)
N#CCCCCn1ccc(NC(=O)c2ccc(Cl)cc2O)n1	GDH-TPI inh 32
COc1ccc(N2C(=O)CS/C2=N\C(=S)Nc2ccccc2)cc1	GDH-TPI inh 37
CCC(C)N1CCN(C(=O)C2CCN(S(=O)(=O)c3c(C)noc3/C=C/c3ccco3)CC2)CC1 (configuration not stated)	GDH-TPI inh 37.9
Oc1ccc(/C=N/Nc2cc(N3CCOCC3)nc(N3CCOCC3)n2)cc1	GDH-TPI inh 58
Cc1ccc(C2=NN(C(=O)c3cccs3)C(c3ccccc3O)C2)cc1 (configuration not stated)	none
Cc1noc(C)c1S(=O)(=O)N1CCCC(C(=O)NCCC2=CCCCC2)C1 (configuration not stated)	none
O=C(NCC1CCCCC1)c1ccc2sc([C@H]3C[C@H](O)[C@@H](CO)O3)nc2c1	none (no result: Rv3671c protease, Mtb betalactam, UGM FP inh)
C(=Nc1cccc2c(N=Cc3ccco3)cccc12)c1ccco1	Mtb FBA inh 62
N#CC(=Nc1cccc(F)c1)C1=C(O)c2ccccc2C1=O	none (no result: Rv3671c protease, Mtb betalactam, UGM FP inh, GDH-TPI inh)
CCCCN(C)c1c(C)nc2ccc(C(=O)N(CC)CCN(C)C)cn12	none (no result: Rv3671c protease, Mtb betalactam, UGM FP inh)
O=C(O)c1ccc(N/N=C/c2ccncc2)cc1	GDH-TPI inh 31.6
CN(Cc1ccccc1)Cc1ccccc1C(O)c1ccccc1 (configuration not stated)	none (no result: Rv3671c protease, Mtb betalactam, UGM FP inh)
CCOC(=O)C1CCN(C=Nc2cc(C)on2)CC1	Mtb FBA inh active
O=c1c(-c2nnc(SCc3ccc(Cl)cc3)o2)cccn1Cc1ccccc1	Mtb FBA inh 176
